The values below come from the supplement of paper PMC10849652.

The full data set covers some 7,900 targets. This sample favours those with a hit. About 0.6% of all pairs of compound and target were hits. A number with no mark means an inactive call.

What all share (test): log2 fold change, soluble protein after heating vs DMSO (PISA); higher = thermal stabilisation; K562 cells, 10 uM, 30 min; active = over 0.2 and 3.5 SD of the protein, either way, in both replicates (recomputed)
Compound in assay [1]: CC[C@@H]1C(=O)N(C)c2cnc(Nc3ccc(C(=O)NC4CCN(C)CC4)cc3OC)nc2N1C1CCCC1
The method, boiled down:
(§1)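 Thermal stability values are relative to control samples and come from duplicates. They are expressed as log2 fold changes. For measurement, K562 cells (2×10^6 cells/mL) received 10 μM compound for 30 min, and aliquots were heated for 3 min over 48°C-58°C, pooled, and extracted at 4°C in PBS with 0.5% NP-40. Soluble protein, the supernatant after 21,000xg for 90 min, was quantified by TMTpro 16plex LC-MS/MS with equalised channel sums.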

Compound in assay [2]: CC[C@@H]1C(=O)N(C)c2cnc(Nc3ccc(C(=O)N[C@H]4CC[C@H](N5CCN(CC6CC6)CC5)CC4)cc3OC)nc2N1C(C)C [volasertib]
The method in brief: as §1

Compound in assay [3]: CC[C@H](C)N1C=C(C2=C(C=C(C=C21)C3=CN=C(C=C3)N4CCNCC4)C(=O)NCC5=C(C=C(NC5=O)C)C)C
The method, boiled down:
as §1

Compound in assay [4]: CC[C@H](C)[C@@H](C(=O)N[C@@H]([C@@H](C)O)C(=O)N[C@@H](CC(C)C)C(=O)[C@]1(CO1)C)NC(=O)[C@H]([C@@H](C)CC)N(C)C(=O)C [epoxomicin]
The method in brief: as §1

Compound in assay [5]: CCn1c(C(=O)N(C2CC2)C2CC2)cc2c3c(ncn3C)c(Nc3cc(C)n(C)n3)nc21
The method in brief:
as §1

Compound in assay [6]: CCn1cc(-c2ccnc3[nH]c(-c4cccc(CN(C)C)c4)cc23)c(-c2ccc(NC(=O)N(C)C)cc2)n1
The method in brief: as §1

Compound in assay [7]: CN(C)CC(=O)Nc1ccc2[nH]c(=O)c3ccccc3c2c1
The method in brief: as §1

Compound in assay [8]: CN(CCOC1=CC=C(C=C1)C[C@H]2C(=O)NC(=O)S2)C3=CC=CC=N3 (racemic) [rosiglitazone]
The method, boiled down:
as §1

Compound in assay [9]: CN1C2=C(C3=C1C(=O)N(N=C3)CC4=CC(=CC=C4)N)SC(=C2)S(=O)C
The method, boiled down:
as §1

Compound in assay [10]: CN1CCC(CNc2ccc3ncc(-c4cccc(OC(F)(F)F)c4)n3n2)CC1
The method, boiled down: as §1

Chain of UniProt Q13257 (Q13257 whole entry, looked up): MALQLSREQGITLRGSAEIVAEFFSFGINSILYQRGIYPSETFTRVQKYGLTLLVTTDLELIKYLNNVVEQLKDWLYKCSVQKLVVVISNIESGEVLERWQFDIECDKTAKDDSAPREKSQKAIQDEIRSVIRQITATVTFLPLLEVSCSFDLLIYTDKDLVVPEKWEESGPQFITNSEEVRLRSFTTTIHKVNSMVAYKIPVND
Chain of UniProt Q07820 (Q07820 whole entry, looked up): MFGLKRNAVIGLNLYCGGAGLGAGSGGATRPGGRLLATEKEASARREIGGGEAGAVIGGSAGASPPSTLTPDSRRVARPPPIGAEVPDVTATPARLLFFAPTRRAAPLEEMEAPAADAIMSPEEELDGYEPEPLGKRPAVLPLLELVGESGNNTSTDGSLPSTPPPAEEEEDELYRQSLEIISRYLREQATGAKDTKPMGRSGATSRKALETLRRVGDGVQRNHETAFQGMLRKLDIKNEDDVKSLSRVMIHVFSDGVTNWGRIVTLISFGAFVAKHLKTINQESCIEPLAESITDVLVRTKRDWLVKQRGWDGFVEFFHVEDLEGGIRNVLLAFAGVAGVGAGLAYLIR
Chain of UniProt Q9BQK8 (Q9BQK8 whole entry, looked up): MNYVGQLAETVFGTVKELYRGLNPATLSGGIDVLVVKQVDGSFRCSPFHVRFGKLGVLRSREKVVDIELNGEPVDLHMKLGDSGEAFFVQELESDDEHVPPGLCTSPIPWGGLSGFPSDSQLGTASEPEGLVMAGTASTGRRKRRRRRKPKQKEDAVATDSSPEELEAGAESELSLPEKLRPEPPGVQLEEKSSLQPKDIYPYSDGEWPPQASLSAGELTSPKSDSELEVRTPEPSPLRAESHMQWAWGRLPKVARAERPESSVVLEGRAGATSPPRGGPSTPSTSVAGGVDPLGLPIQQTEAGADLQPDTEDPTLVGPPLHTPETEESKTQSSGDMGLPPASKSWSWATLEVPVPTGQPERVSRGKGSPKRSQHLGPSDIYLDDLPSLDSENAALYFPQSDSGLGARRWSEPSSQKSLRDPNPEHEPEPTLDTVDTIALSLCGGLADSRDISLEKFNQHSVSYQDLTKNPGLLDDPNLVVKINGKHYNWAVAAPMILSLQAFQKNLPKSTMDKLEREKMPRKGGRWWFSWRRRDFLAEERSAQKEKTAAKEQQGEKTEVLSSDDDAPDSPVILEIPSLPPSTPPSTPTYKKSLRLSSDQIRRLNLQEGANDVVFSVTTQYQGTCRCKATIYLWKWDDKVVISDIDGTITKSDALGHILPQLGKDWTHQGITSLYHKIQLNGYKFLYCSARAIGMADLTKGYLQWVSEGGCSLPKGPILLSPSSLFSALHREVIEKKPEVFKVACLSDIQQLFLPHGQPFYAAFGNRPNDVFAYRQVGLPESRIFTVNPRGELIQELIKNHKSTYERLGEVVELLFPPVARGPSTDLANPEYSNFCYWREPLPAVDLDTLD
Chain of UniProt P27448 (P27448 whole entry, looked up): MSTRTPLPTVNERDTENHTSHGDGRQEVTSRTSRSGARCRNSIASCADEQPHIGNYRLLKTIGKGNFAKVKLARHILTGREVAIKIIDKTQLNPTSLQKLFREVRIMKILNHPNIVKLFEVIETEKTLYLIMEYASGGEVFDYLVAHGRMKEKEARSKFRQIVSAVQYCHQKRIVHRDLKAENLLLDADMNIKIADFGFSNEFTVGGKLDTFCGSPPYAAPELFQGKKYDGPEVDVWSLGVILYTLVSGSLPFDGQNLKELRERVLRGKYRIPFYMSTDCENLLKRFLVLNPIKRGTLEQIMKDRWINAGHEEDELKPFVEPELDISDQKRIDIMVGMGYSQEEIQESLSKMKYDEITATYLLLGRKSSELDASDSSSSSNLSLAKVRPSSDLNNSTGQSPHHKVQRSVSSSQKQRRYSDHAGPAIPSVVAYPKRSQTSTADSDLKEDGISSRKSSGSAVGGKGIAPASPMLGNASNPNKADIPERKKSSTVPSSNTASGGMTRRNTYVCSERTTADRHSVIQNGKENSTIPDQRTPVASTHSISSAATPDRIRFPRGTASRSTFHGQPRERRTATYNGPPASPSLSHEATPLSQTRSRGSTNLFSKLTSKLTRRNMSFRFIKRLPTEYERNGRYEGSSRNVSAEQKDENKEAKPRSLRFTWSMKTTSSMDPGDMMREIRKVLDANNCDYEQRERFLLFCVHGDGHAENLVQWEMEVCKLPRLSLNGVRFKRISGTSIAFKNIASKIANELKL
Chain of UniProt P07948 (P07948 whole entry, looked up): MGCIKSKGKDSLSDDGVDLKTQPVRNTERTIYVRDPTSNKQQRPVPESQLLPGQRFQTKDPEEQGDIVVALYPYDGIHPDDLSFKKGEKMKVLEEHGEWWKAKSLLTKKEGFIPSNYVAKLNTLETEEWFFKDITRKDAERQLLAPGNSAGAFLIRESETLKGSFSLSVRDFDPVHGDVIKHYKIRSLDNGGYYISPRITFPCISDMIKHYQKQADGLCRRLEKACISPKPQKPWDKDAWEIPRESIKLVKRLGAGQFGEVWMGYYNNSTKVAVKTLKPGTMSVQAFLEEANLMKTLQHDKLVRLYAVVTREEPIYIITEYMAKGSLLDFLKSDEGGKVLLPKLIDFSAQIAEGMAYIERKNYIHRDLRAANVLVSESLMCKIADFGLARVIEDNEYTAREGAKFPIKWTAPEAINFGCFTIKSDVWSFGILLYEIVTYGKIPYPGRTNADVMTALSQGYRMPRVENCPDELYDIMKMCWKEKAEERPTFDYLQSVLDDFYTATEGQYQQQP
Chain of UniProt Q8WV07 (Q8WV07 whole entry, looked up): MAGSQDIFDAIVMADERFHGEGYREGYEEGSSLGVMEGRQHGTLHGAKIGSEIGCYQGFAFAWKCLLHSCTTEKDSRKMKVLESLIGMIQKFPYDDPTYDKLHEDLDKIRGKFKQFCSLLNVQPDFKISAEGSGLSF
Chain of UniProt Q96GA3 (Q96GA3 whole entry, looked up): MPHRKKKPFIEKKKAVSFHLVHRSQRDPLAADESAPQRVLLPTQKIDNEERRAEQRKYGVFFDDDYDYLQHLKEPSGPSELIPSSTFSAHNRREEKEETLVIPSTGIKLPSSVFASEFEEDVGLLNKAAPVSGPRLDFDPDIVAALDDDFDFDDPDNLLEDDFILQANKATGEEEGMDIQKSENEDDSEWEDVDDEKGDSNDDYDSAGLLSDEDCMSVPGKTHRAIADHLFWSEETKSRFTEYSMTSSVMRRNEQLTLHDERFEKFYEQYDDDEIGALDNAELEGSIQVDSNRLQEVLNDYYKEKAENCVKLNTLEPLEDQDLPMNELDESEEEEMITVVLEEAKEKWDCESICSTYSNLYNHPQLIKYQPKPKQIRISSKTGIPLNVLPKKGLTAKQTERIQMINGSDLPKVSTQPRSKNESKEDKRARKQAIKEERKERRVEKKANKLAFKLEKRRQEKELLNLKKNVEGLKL
Chain of UniProt Q13422 (Q13422 whole entry, looked up): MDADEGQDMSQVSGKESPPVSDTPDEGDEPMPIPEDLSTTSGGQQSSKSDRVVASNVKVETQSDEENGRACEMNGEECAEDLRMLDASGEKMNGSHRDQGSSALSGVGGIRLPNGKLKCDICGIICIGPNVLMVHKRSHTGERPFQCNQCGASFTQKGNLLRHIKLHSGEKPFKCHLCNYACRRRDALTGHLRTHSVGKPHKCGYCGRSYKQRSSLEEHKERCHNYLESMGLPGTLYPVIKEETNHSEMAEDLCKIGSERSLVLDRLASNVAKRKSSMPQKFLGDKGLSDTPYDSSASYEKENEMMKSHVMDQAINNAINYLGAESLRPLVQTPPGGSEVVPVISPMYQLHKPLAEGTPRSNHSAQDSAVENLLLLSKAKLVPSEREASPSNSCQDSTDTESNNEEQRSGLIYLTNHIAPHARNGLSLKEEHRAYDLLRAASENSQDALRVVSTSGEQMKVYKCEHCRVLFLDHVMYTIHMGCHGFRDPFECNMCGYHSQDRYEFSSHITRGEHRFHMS
Chain of UniProt Q13418 (Q13418 whole entry, looked up): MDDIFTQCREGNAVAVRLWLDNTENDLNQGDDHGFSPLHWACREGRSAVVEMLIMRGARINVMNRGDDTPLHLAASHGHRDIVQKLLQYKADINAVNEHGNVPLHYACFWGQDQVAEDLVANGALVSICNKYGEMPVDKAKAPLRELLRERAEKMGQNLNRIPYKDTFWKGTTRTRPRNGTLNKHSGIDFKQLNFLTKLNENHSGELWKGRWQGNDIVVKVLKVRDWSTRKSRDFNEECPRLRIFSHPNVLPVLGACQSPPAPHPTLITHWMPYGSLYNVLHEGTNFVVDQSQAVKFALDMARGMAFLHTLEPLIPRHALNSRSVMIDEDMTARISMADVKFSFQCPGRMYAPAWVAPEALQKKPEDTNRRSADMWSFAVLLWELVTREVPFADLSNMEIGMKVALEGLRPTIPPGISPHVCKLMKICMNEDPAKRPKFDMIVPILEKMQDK
Chain of UniProt Q9H9P8 (Q9H9P8 whole entry, looked up): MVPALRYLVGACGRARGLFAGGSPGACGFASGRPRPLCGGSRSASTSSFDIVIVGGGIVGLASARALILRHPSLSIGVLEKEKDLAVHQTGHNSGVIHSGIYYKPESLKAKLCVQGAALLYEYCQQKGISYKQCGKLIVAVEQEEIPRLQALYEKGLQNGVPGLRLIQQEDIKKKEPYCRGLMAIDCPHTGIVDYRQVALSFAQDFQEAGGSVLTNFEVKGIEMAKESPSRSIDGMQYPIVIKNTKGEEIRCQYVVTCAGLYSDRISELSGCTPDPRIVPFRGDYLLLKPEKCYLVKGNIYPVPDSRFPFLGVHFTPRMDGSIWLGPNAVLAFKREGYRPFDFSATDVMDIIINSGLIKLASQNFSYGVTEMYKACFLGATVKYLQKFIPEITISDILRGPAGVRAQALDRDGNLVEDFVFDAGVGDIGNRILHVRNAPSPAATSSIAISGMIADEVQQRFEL

As for IWS1 (UniProt Q96ST2), the log2 fold change in [1] was 0.048; in assay [2] it was 0.034; in assay [3], 0.029; in [4], 0.006; in assay [5], -0.14; in assay [6], 0.021. Further, the log2 fold change was 0.046 in assay [7], 0.029 in [8], 0 in assay [9] and -0.054 in assay [10].

As for LBR (UniProt Q14739), the log2 fold change was -0.036 in assay [1]; 0.552 (active) in assay [2]; 0.051 in assay [3]; 0.022 in assay [4]; -0.012 in assay [5]; -0.071 in [6]. For the same target, the log2 fold change in assay [7] is 0.056; in assay [8], 0.086; in [9], -0.026; in [10] it was 0.099.

For MIEF1 (UniProt L0R8F8), the log2 fold change was -0.028 in [1]; -0.076 in assay [2]; -0.106 in assay [3]; 0.022 in assay [4]; 0.017 in assay [5]; -0.065 in assay [6]. In addition, the log2 fold change in [7] was -0.018; in [8], -0.019; in assay [9], -0.028; in assay [10], -0.021.

Consider MCL1 (UniProt Q07820), for which the log2 fold change is -0.03 in assay [1]; -0.038 in [2]; -0.033 in [3]; 0.308 in [4]; 0.213 in assay [5]; -0.032 in assay [6]. Besides, the log2 fold change in assay [7] was 0.052; in assay [8], 0.019; in assay [9] it was -0.035; in [10], -0.209.

As for MAD2L1 (UniProt Q13257), the log2 fold change in assay [1] is -0.058; in assay [2] it was -0.381 (active); in assay [3], 0.016; in assay [4] it was -0.045; in assay [5], 0; in assay [6], -0.038. Also, the log2 fold change is 0.002 in assay [7], 0.052 in assay [8], -0.081 in assay [9] and -0.166 in assay [10].

Turning to LPIN3 isoform 2 (UniProt Q9BQK8), the log2 fold change in assay [1] is 0.016; in assay [2], -0.015; in assay [3], 0.04; in assay [4] it was 0.073; in assay [5], -0.048; in assay [6], -0.078. The log2 fold change in assay [7] is -0.054; in assay [8], 0.135; in [9], 0.002; in [10], -0.27 (active).

Take L2HGDH (UniProt Q9H9P8): the log2 fold change in assay [1] was -0.088; in assay [2], -0.014; in assay [3], 0.006; in assay [4], -0.02; in assay [5], -0.023; in assay [6], -0.067. Moreover, the log2 fold change in assay [7] was -0.027; in [8] it was 0.031; in assay [9], -0.11; in assay [10], -0.325 (active).

Turning to MARK3 (UniProt P27448), the log2 fold change in assay [1] was -0.057; in assay [2] it was -0.078; in assay [3], 0.097; in assay [4] it was 0.019; in assay [5] it was -0.03; in assay [6] it was -0.019. For the same target, the log2 fold change in assay [7] is 0.055; in assay [8], 0.049; in assay [9], 0.051; in assay [10], -0.549 (active).

For LYN (UniProt P07948), the log2 fold change was -0.016 in assay [1]; -0.023 in assay [2]; 0.033 in [3]; 0.039 in [4]; 0.037 in assay [5]; -0.095 in assay [6]. The log2 fold change was -0.024 in assay [7], -0.009 in [8], 0.144 in assay [9] and -0.03 in [10].

For LTV1 (UniProt Q96GA3), the log2 fold change was 0.09 in assay [1]; 0.004 in [2]; 0.06 in assay [3]; -0.109 in [4]; 0.021 in assay [5]; 0.023 in assay [6]. Further, the log2 fold change in assay [7] was -0.049; in assay [8] it was -0.032; in assay [9], 0.189; in assay [10], 0.104.

Turning to IKZF1 (UniProt Q13422), the log2 fold change in [1] is 0.079; in assay [2] it was -0.067; in assay [3], 0.053; in assay [4], -0.052; in [5], 0.018; in [6], -0.048. The log2 fold change in assay [7] was 0.024; in [8], 0.008; in assay [9], 0.051; in assay [10], -0.239.

With ILK (UniProt Q13418), the log2 fold change was 0.033 in assay [1]; 0.064 in assay [2]; 0.035 in [3]; -0.04 in assay [4]; -0.037 in [5]; -0.052 in assay [6]. The log2 fold change in assay [7] was -0.006; in assay [8] it was 0.051; in assay [9], 0.125; in assay [10] it was -0.191.

Take LTO1 (UniProt Q8WV07): the log2 fold change in assay [1] is -0.018; in assay [2], 0.322; in assay [3], 0.058; in assay [4], 0.063; in assay [5], -0.008; in [6] it was -0.029. The log2 fold change in assay [7] is -0.312 (active); in [8], 0.013; in assay [9] it was -0.105; in [10], 0.035.

For MAPK14 isoform 2 (UniProt Q16539), the log2 fold change in [1] is -0.223; in assay [2], -0.398; in [3], -0.019; in [4], 0.02; in assay [5], 0.081; in assay [6], 0.001. Besides, the log2 fold change was 0.039 in assay [7], 0.007 in assay [8], -0.029 in assay [9] and 0.074 in assay [10].

As for KHDRBS1 (UniProt Q07666), the log2 fold change is 0.148 in assay [1]; 0.106 in assay [2]; 0.074 in assay [3]; -0.029 in assay [4]; 0.016 in assay [5]; -0.096 in assay [6]. The log2 fold change in assay [7] is -0.007; in assay [8], -0.028; in [9], -0.04; in assay [10], 0.116.
